A short description of assay [1]: qHTS Assay for Lipid Storage Modulators (AID 1519; calls by dose curve; on activity change, negative = inhibition: on the % scale 0 is the no-effect control and ±100 the full control effect). The note with it: Drosophila S3 cells, BODIPY lipid droplet/cell ratio, laser cytometry, cells loaded with oleic acid; for activity change, negative = inhibition: at 57.5 µM (top of the series). The essentials: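 Cells seeded at 5,000 per well were treated with compounds over a concentration series and loaded with oleic acid (400 uM, as added). Lipid droplet fluorescence (488 nm excitation, 500-530 nm channel) was read by laser-scanning cytometry and normalized to 20 uM Triacsin C.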

In assay [2] the target is ATP-dependent 6-phosphofructokinase (Trypanosoma brucei brucei) (UniProt O15648). Briefly: qHTS Assay to Find Inhibitors of T. brucei phosphofructokinase: hit validation (AID 492961).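 Further: luminescence reports ADP formed as PFK phosphorylates fructose-6-phosphate with ATP; on the % scale 0 is the no-effect control and ±100 the full control effect.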 Particulars: T. brucei PFK, ADP-Glo luminescence; series mostly up to 24.3 µM. The essentials: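 ADP-Glo luminescence read-out of ADP formed by 1.25 nM PFK from 0.1 mM ATP and 0.5 mM F6P (TEA pH 8.0, 45 min, RT). Compounds titrated; activity normalized to no-enzyme and full-enzyme controls.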
(In general: qHTS replaces the single test concentration by a dilution series.)

Assay [3] deals with Luciferin 4-monooxygenase (Photinus pyralis) (UniProt P08659). The experiment in a line: Biochemical firefly luciferase enzyme assay for NPC (AID 624030).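 Further: purified P. pyralis luciferase at 10 nM with luciferin and ATP substrate; 0% = DMSO and -100% = full luciferase inhibition by PTC124 control; nearly all actives have a fitted effect of over 70% in size.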 Particulars: purified P. pyralis luciferase, luminescence, 5 min; series mostly up to 24.9 µM. Put shortly: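 Direct inhibition of firefly luciferase enzyme (10 nM final, 50 mM Tris Acetate) assessed by luminescence within 5 minutes. Percent activity scaled between DMSO and PTC124 positive control, with concentration-effect curves classified by fit quality and response.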

Assay [4] in a line: qHTS profiling for inhibitors of Plasmodium falciparum proliferation (AID 504749). Further: potency means the concentration at half of the fitted maximal effect.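 On activity, negative = inhibition: 0% = DMSO vehicle and full inhibition = artemisinin control.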 On all read-outs here: nearly all actives have a fitted effect of over 60% in size. The note with it: P. falciparum in erythrocytes, SYBR Green DNA, 72 h; for activity, negative = inhibition: at 28.7 µM (top of the series). The essentials:
(§1)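 Infected RBCs, 0.3% parasitemia/2.5% Hct final; cpd 72 h, 37 C, 5% CO2; lysis buffer with saponin/triton/SYBR Green I, o/n RT dark; FI 485/535; norm. to artemisinin (0.29 uM) and DMSO.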

A further assay relates to AS120. Described as above. Particulars: P. falciparum in erythrocytes, SYBR Green DNA, 72 h; series mostly up to 12.8 µM. Put shortly: as §1
In another assay the test system is C2A. Described as above. Particulars: P. falciparum in erythrocytes, SYBR Green DNA, 72 h; series mostly up to 12.8 µM. Put shortly:
as §1

The next assay deals with CP191. Described as above. Particulars: P. falciparum in erythrocytes, SYBR Green DNA, 72 h; series mostly up to 12.8 µM. Put shortly:
as §1

The subject of a further assay is CP217. The description is as above. The note with it: P. falciparum in erythrocytes, SYBR Green DNA, 72 h; series mostly up to 12.8 µM. The essentials: as §1
The subject of another assay is CP305. Described as above. Particulars: P. falciparum in erythrocytes, SYBR Green DNA, 72 h; series mostly up to 12.8 µM. Put shortly:
as §1

Another assay relates to CP329. Described as above. The note with it: P. falciparum in erythrocytes, SYBR Green DNA, 72 h; series mostly up to 12.8 µM. Put shortly:
as §1

In the next assay the test system is ECU. The description is as above. Particulars: P. falciparum in erythrocytes, SYBR Green DNA, 72 h; series mostly up to 12.8 µM. Put shortly: as §1
The test system of the next assay is FAB9. The description is as above. The note with it: P. falciparum in erythrocytes, SYBR Green DNA, 72 h; series mostly up to 12.8 µM. The essentials:
as §1

The next assay deals with N140. Described as above. Particulars: P. falciparum in erythrocytes, SYBR Green DNA, 72 h; series mostly up to 12.8 µM. The essentials:
as §1

Another assay has as its system PC15. The description is as above. The note with it: P. falciparum in erythrocytes, SYBR Green DNA, 72 h; series mostly up to 12.8 µM. The essentials: as §1
A further assay concerns PC49. The description is as above. Particulars: P. falciparum in erythrocytes, SYBR Green DNA, 72 h; series mostly up to 12.8 µM. Put shortly: as §1
For a further assay, the system named is TAB165. Described as above. The note with it: P. falciparum in erythrocytes, SYBR Green DNA, 72 h; series mostly up to 12.8 µM. The essentials: as §1
Assay [5] concerns the target Ubiquitin carboxyl-terminal hydrolase 1 (Homo sapiens) (UniProt O94782). Briefly: Inhibitors of USP1/UAF1: Pilot qHTS (AID 504865).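 Further: rhodamine fluorescence freed from ubiquitin-rhodamine substrate followed over time; top concentration of the series differs between compounds; on the % scale 0 is the no-effect control and ±100 the full control effect; nearly all actives have a fitted effect of over 35% in size.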 Particulars: purified USP1/UAF1, Ub-rhodamine cleavage fluorescence; series mostly up to 114 µM. The essentials: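 Deubiquitinase activity followed as kinetic rhodamine fluorescence release from 150 nM Ub-Rho. 1 nM USP1/UAF1 with compound, after 15 min room-temperature preincubation, in HEPES pH 7.8 buffer containing TCEP, EDTA, BSA and Tween-20.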

[6] abbreviates: measured here: cell count channel max response.
[7] abbreviates: measured here: lipid channel max response.

Results filed as inconclusive are left out. Activity calls are given as the source filed them. Unless noted, the call rests on the fitted dose curve; in most records, active means well fitted curve in the direction sought with a large enough effect; inconclusive means small, poorly fitted or top-dose-only effect, or another doubt; inactive means no such curve, though single readings can be large; an effect the other way counts as inactive or inconclusive.

Luciferin 4-monooxygenase (Photinus pyralis), sequence (P08659 whole entry, looked up): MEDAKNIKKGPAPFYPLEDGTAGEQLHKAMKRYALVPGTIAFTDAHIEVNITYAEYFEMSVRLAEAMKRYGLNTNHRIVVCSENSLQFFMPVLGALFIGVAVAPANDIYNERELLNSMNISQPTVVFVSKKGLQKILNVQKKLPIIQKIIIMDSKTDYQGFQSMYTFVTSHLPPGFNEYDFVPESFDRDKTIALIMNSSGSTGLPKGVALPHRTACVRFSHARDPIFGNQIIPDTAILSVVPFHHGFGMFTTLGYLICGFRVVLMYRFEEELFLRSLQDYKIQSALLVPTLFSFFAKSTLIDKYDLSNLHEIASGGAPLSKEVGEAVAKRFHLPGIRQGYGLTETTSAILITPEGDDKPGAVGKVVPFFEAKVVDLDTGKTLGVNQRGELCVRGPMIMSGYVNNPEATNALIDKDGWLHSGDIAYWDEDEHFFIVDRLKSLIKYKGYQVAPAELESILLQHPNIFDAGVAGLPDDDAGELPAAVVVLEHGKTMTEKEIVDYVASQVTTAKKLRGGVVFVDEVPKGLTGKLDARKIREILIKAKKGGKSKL
ATP-dependent 6-phosphofructokinase (Trypanosoma brucei brucei), sequence (O15648 whole entry, looked up): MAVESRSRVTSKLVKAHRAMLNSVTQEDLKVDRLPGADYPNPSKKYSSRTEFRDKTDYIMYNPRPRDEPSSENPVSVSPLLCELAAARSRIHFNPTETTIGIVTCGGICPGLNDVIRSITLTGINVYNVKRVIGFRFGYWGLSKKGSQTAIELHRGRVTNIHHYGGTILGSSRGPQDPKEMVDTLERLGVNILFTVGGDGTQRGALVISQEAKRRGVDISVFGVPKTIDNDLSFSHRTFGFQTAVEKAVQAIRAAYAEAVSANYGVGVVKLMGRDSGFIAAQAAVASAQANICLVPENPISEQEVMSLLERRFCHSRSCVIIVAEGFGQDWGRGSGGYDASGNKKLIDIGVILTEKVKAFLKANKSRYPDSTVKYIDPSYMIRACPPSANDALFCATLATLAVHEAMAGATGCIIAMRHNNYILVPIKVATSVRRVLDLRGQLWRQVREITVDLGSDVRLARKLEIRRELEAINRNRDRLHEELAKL
Ubiquitin carboxyl-terminal hydrolase 1 (Homo sapiens), sequence (O94782 whole entry, looked up): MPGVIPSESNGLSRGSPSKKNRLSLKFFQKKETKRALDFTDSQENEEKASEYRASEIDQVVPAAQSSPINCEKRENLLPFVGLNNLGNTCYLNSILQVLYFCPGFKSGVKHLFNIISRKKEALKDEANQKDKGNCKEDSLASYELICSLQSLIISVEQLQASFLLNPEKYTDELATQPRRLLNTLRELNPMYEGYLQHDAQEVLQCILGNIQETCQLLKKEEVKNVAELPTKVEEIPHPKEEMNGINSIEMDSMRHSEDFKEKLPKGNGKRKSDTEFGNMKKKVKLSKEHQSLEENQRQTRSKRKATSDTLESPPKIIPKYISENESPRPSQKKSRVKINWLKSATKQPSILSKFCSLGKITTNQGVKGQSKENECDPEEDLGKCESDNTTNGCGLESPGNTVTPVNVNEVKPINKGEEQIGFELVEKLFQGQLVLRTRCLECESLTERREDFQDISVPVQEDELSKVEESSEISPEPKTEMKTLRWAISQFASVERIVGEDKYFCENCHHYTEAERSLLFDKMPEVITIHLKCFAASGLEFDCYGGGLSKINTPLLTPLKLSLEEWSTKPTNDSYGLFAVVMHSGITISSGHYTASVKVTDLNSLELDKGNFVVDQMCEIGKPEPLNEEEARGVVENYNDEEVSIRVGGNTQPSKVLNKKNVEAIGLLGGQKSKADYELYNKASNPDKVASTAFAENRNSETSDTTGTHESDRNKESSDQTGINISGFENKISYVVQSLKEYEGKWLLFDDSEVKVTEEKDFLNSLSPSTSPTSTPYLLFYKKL

Consider `CC1(C)SC2C(N3C(=O)C(c4ccccc4)NC3(C)C)C(=O)N2C1C(=O)O` (centres undefined), for which, in assay [1], the activity change, negative = inhibition is 8.56% (inactive). Besides, the max response in [1] (setting [6]) is 12.6%; in assay [1] (setting [7]), 31%. The result in assay [2] was inactive. The Potency entry (in assay [3]; in the assay on AS120; with C2A; with CP191; in the assay on CP217; in the assay with CP305) was “inactive” in each case. Also, the Potency result in the assay with CP329, in the assay on ECU, with FAB9, in the assay with N140, in the assay on PC15 and in the assay with PC49 was “inactive” each time. The Potency entry in the assay on TAB165 is “inactive”. Also, the activity, negative = inhibition in assay [4] (parasite line A) was -1.6% (inactive); in [4] (parasite line B) it was 9.57% (inactive).
In the case of `COC1C=CO[C@@]2(C)Oc3c(C)c(O)c4c(O)c(c(C=NN5CCN(C)CC5)c(O)c4c3C2=O)NC(=O)/C(C)=C\C=CC(C)C(O)[C@@H](C)C(O)C(C)[C@H](OC(C)=O)C1C` (some centres undefined), the activity change, negative = inhibition in [1] is -0.247% (inactive). In addition, the max response in [1] (setting [6]) turned out to be 7.61%; in [1] (setting [7]), 10.6%. Further, the call in [2] was inactive. Further, the Potency was 3.98 µM (active) in assay [4] (parasite line A); 3.98 µM (active) in assay [4] (parasite line B); 282 nM (active) in the assay on AS120; 8.91 µM (active) in the assay with C2A; 2.82 µM (active) in the assay on CP191; 5.01 µM (active) with CP217. The Potency with CP305 is 3.79 µM (active); in the assay on CP329, 3.38 µM (active); in the assay with ECU, 282 nM (active); in the assay on N140 it was 199 nM (active); with PC15 it was 398 nM (active); with PC49, 1.41 µM (active). Further, in the assay with TAB165, the Potency was 141 nM (active).
Turning to `OCC1OC([S-])[C@H](O)C(O)C1O.[Au+]` (some centres undefined), in [1], the activity change, negative = inhibition is 9.01% (inactive). Further, the values for the max response in [1] (setting [6]) and in [1] (setting [7]) were 5.52% and 19.8%, respectively. In addition, the result in assay [2] was inactive. For the same compound, the Potency result (in assay [5]; in assay [3]; with AS120; in the assay with C2A; in the assay with CP191; in the assay on CP217) was “inactive” each time. Further, the Potency entry with CP305, in the assay with CP329, in the assay on ECU, with FAB9, with N140 and with PC15 was “inactive” in each case. For the same compound, the Potency result in the assay with PC49 and with TAB165 was “inactive” in each case. Moreover, the activity, negative = inhibition is -14% (inactive) in assay [4] (parasite line A) and -7.29% (inactive) in [4] (parasite line B).
Take `COc1c(O)cc(O)cc1O`: in assay [1], the activity change, negative = inhibition is -1.6% (inactive). Moreover, the max response in assay [1] (setting [6]) was 3.65%; in assay [1] (setting [7]) it was 4.87%. In addition, the Potency entry in [5] is “inactive”.
Consider `CCC1OC(=O)C(C)[C@@H](O[C@H]2C[C@@](C)(OC)C(O)C(C)O2)C(C)[C@@H](O[C@@H]2OC(C)CC(N(C)C)C2O)[C@@](C)(O)CC(C)C(=O)[C@@H](C)C(O)[C@]1(C)O` (some centres undefined), for which, in [1], the activity change, negative = inhibition is -1.12% (inactive). In addition, the max response in assay [1] (setting [6]) amounted to 15.2%; in assay [1] (setting [7]) it was 17.2%. Also, in [2], the result was inactive. The Potency entry (in assay [5]; in assay [3]; in the assay with AS120; with C2A; in the assay on CP191; with CP217) was “inactive” each time. Also, the Potency result in the assay with CP305, in the assay with CP329, in the assay on ECU, in the assay with FAB9, in the assay on N140 and in the assay with PC15 was “inactive” each time. Moreover, the Potency entry in the assay on PC49 and with TAB165 was “inactive” each time. Besides, in assay [4] (parasite line B), the Potency is 11.2 µM (active).
In the case of `O=C1OC(CO)C(O)C(O)C1O` (centres undefined), the activity change, negative = inhibition in assay [1] was 6.29% (inactive). Moreover, the results for the max response in [1] (setting [6]) and in [1] (setting [7]) were 17.3% and 26.8%, respectively. Moreover, the compound was classed as inactive in assay [2]. Further, the Potency result (in assay [5]; in [3]; in the assay on AS120; in the assay with C2A; in the assay with CP191; in the assay on CP217) was “inactive” each time. The Potency result in the assay on CP305, in the assay with CP329, with ECU, in the assay with FAB9, with N140 and with PC15 was “inactive” throughout. The Potency entry with PC49 and in the assay on TAB165 was “inactive” each time. Also, the activity, negative = inhibition in [4] (parasite line A) was 11.9% (inactive); in [4] (parasite line B), -2.03% (inactive).

These data come from PubChem BioAssay (NCATS).
